DT40 TDP1 CPT: DT40-hTDP1 cell growth loss with CPT | chicken DT40 Tdp1-/-;hTDP1 cells + 20 nM CPT, ATP luminescence, 48 h | Potency, µM (titrated, usually from 46.2 µM), usual class: inhibitors | 420,000 compounds, 12% hits; note: nearly all actives have a fitted effect of over 55% in size
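Cell growth measured by CellTiter-Glo luminescence after a minimum 48 h, 37 C compound exposure with 20 nM CPT in Tdp1-knockout DT40 cells stably expressing hTDP1, seeded 400/well; qHTS titration format.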
HepG2 viability: HepG2 cytotoxicity, counter-screen for TGF-b inhibitors | HepG2 CAGA-GFP viability, ATP luminescence, 18 h | Potency, µM (doses to about 46.1 µM), most hits filed as cytotoxic | 410,000 compounds, 0.76% hits | AID 588856
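CellTiter-Glo luminescence gave cytotoxicity after 18 hours at 37 degrees C. The cells were HepG2 CAGA-GFP in 1% FBS DMEM, stimulated with 500 pg/mL TGF-beta after compound addition. %Activity was normalised to no-cell wells (complete cell-killing) and DMSO (no toxicity), and curves were fitted and classified.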
TGFb inhibitor: TGF-b pathway inhibition; HepG2 CAGA-GFP TGF-b/SMAD3 reporter, GFP fluorescence, 18 h; TGF-beta stimulated, 500 pg/mL final; AID 588855; Potency, µM (doses to about 46.1 µM), usual class: inhibitors; 410,000 compounds, 1.2% hits; note: nearly all actives have a fitted effect of over 65% in size
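Per well, imaged GFP fluorescence of HEPG2 CAGA-GFP cells gives the signal; cells get compound, then TGF-beta (500 pg/mL final), 18 h at 37 degrees C; %Activity versus -TGF-beta and +DMSO controls.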
IL1B secr inh: blocks inflammasome-driven IL-1 beta release; THP-1 LPS/ATP IL-1B secretion, AlphaLISA, 16 h; stronger effect = lower value; activity change, % at 57.5 µM; 360,000 compounds, 4.7% hits; in the data active = activity change below about -50%; inconclusive = mostly about -30% to -49%
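THP-1 cells pretreated 1 hr with compounds (up to 57.5 uM final), then stimulated with LPS (250 ng/mL final) plus ATP (1.25 mM final); secreted IL-1B measured by AlphaLISA after 16 hr, decreased signal indicating inhibition.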
TDP1 block: TDP1 (human) enzyme inhibition; recombinant TDP1, AlphaScreen DNA substrate cleavage; Potency, µM (titrated, usually from 130 µM), hits mostly inhibitors; 350,000 compounds, 0.28% hits; note: nearly all actives have a fitted effect of over 40% in size
Target sequence (Q9NUW8 whole entry, looked up): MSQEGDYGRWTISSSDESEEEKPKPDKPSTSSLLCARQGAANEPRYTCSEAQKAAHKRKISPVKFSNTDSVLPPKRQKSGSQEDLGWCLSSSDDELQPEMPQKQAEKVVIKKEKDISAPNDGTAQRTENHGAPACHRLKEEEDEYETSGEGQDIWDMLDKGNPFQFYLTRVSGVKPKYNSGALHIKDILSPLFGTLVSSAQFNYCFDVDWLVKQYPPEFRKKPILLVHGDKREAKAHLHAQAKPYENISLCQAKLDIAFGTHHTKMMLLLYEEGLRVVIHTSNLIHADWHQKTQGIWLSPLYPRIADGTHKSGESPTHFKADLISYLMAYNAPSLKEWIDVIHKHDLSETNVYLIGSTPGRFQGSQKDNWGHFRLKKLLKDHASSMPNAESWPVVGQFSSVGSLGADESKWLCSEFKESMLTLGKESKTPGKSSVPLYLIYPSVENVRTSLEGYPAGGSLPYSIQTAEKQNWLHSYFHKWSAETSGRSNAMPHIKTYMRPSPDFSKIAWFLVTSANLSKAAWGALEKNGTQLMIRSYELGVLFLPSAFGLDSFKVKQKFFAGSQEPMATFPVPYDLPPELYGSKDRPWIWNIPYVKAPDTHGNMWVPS
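Enzyme-compound mixtures sat 15 min at room temperature, followed by a 5 min reaction with 15 nM final substrate and 10 min with AlphaScreen beads. Recombinant human Tdp1 was used at 1 nM final.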
DT40 TDP1 no CPT: qHTS for Inhibitors of human tyrosyl-DNA phosphodiesterase 1 (TDP1): qHTS in cells in absence of CPT; 420,000 compounds, 15% hits; Potency, µM (top dose mostly 46.2 µM), usual class: inhibitors; DT40 Tdp1-/- hTDP1 cells, no CPT, ATP luminescence, 48 h; note: nearly all actives have a fitted effect of over 55% in size
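DT40 Tdp1-/-;hTDP1 cells, no CPT (DMSO vehicle only), 400 cells/well; compounds pin-transferred; ≥48 hr, 37 °C; CellTiter-Glo 30 min RT dark, luminescence read.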
Of the large screens only hits and unclear results are named; the others gave an inactive call. A selection: hits, their analogues and other compounds. The true share with any hit is near 18%. Unless noted, calls come from the whole dose curve; as a rule, active = well fitted curve in the direction sought with a large enough effect; inconclusive = small, poorly fitted or top-dose-only effect, or another doubt; inactive = no such curve, though single readings can be large; an effect the other way counts as inactive or inconclusive.

Cc1ccc(S(=O)(=O)N2CCOCC2)cc1NC(=O)COC(=O)COc1cccc2c1OC(C)(C)C2	none (no result: TDP1 block)
Cn1c(=O)c2c(nc(CN3CCN(c4ccccc4)CC3)n2CCCc2ccccc2)n(C)c1=O	DT40 TDP1 CPT 21µM, DT40 TDP1 no CPT 15µM (no result: TDP1 block)
COc1ccc(/C=N/NC(=O)c2nc(-c3ccccc3)n(-c3ccccc3)n2)cc1	none
Cc1ccc(NC(=O)c2sc3ncn(CC(=O)N4CCN(c5ccccn5)CC4)c(=O)c3c2C)cc1	DT40 TDP1 no CPT inconclusive (no result: TDP1 block)
CCOc1ccc(NC(=O)N2CC=C(c3c[nH]c4ccccc34)CC2)cc1	DT40 TDP1 CPT 3.7µM, DT40 TDP1 no CPT 2.3µM (no result: IL1B secr inh)
O=[N+]([O-])c1cccc2c(S(=O)(=O)N3CCOCC3)cccc12	DT40 TDP1 CPT inconclusive, TDP1 block 20µM, DT40 TDP1 no CPT inconclusive
Cc1nc2ccccc2n1CC(=O)NC1CCCCCC1	DT40 TDP1 CPT 12µM, DT40 TDP1 no CPT 13µM
S=C(Nc1ccc(Nc2ccccc2)cc1)NC1CCCCCC1	DT40 TDP1 CPT 23.1µM, TGFb inhibitor inconclusive, IL1B secr inh -79.0, DT40 TDP1 no CPT 16.4µM
COC(=O)COc1ccc(NS(=O)(=O)c2cccc([N+](=O)[O-])c2)cc1	TGFb inhibitor inconclusive, IL1B secr inh -152
C=CCn1c(SCC(=O)NCCCC)nc2scc(-c3ccco3)c2c1=O	DT40 TDP1 CPT inconclusive, IL1B secr inh -68.5, DT40 TDP1 no CPT inconclusive
CCc1ccc(NC(=O)CSC2=Nc3ccccc3C3=NC(CC(=O)NCc4cccs4)C(=O)N23)cc1 (centres undefined)	DT40 TDP1 CPT 7.3µM, DT40 TDP1 no CPT 4.6µM (no result: IL1B secr inh)
CC(=O)N1c2ccc(C)cc2Sc2c1ccc1ccccc21	DT40 TDP1 no CPT inconclusive (no result: TDP1 block)
COc1cc(NC(=O)c2cccnc2SC)cc(OC)c1OC	none
CN(C)/C=N/c1ncc(C(=O)c2ccc(-c3ccccc3)cc2)s1	IL1B secr inh -52, DT40 TDP1 no CPT inconclusive
C=CCn1c(SCC(=O)NCc2ccco2)nnc1-c1cccc(N(C)C)c1	DT40 TDP1 CPT inconclusive, TGFb inhibitor inconclusive, DT40 TDP1 no CPT inconclusive (no result: IL1B secr inh, TDP1 block)
O=C(NCCc1ccccc1)c1ccc2nc(-c3ccco3)c(-c3ccco3)nc2c1	DT40 TDP1 CPT 21µM, IL1B secr inh inconclusive, DT40 TDP1 no CPT 18µM
Clc1ccc(-c2nnc(C34CC5CC(CC(C5)C3)C4)o2)cn1	DT40 TDP1 CPT inconclusive, DT40 TDP1 no CPT 29µM
C[n+]1c(-c2ccccc2)sc([S-])c1-c1ccccc1	DT40 TDP1 CPT 23µM, TGFb inhibitor inconclusive, DT40 TDP1 no CPT 9.2µM (no result: TDP1 block)
COc1ccc(NC(=O)c2cccc(NC(=O)C(C)C)c2)c([N+](=O)[O-])c1	DT40 TDP1 CPT inconclusive, DT40 TDP1 no CPT 16µM
c1coc(-c2cnc3ccccc3n2)c1	none (no result: TDP1 block)
Cc1cccc(OCc2nc(CC(=O)Nc3ccc(C)cc3C)cs2)c1	DT40 TDP1 CPT 15µM, DT40 TDP1 no CPT inconclusive (no result: IL1B secr inh)
CC1(C(=O)Nc2cccc(C(F)(F)F)c2)Cc2c(-c3cccc(C(F)(F)F)c3)ccnc2O1 (centres undefined)	DT40 TDP1 CPT inconclusive, TGFb inhibitor inconclusive, DT40 TDP1 no CPT inconclusive (no result: TDP1 block)
C/C(=C\C(=S)Nc1ccccc1)Nc1ccccc1	DT40 TDP1 CPT 15µM, DT40 TDP1 no CPT 16µM
O=S(=O)(c1cccc(S(=O)(=O)N2CCCC2)c1)N1CCCCC1	none (no result: TDP1 block)
COC(=O)[C@H](COC(C)(C)C)NC(=O)O[C@H]1C(=O)c2ccc(OC)cc2O[C@@H]1c1ccc2c(c1)OCO2	none (no result: DT40 TDP1 CPT, HepG2 viability, TGFb inhibitor, IL1B secr inh, DT40 TDP1 no CPT)
O=C1c2cccnc2-c2ncccc21	none
COC(=O)[C@@]1(Cc2ccc(F)cc2)[C@H]2c3cc(C(=O)N(C)C)n(Cc4ccsc4Br)c3C[C@H]2CN1C(=O)c1ccccc1	DT40 TDP1 CPT inconclusive, DT40 TDP1 no CPT inconclusive (no result: HepG2 viability, TGFb inhibitor)
c1ccc(-c2csc(-c3nc4ccccc4[nH]3)n2)cc1	DT40 TDP1 CPT 16.8µM, DT40 TDP1 no CPT 26.6µM (no result: HepG2 viability, TGFb inhibitor, IL1B secr inh)
Cc1cccc(C)c1-n1nnnc1C1c2ccccc2C(=O)N1CCOc1ccccc1 (centres undefined)	DT40 TDP1 no CPT inconclusive (no result: HepG2 viability, TGFb inhibitor, TDP1 block)
COC(=O)c1[nH]c2c(c1C)C(=O)CC(c1cc(OC)c(OC)c(OC)c1)C2 (centres undefined)	DT40 TDP1 CPT 23µM, DT40 TDP1 no CPT 12µM (no result: TDP1 block)
O=c1[nH]c(CN2CCN(S(=O)(=O)c3ccccc3C(F)(F)F)CC2)nc2sc3c(c12)CCCC3	DT40 TDP1 CPT inconclusive, DT40 TDP1 no CPT inconclusive
CC1(C)CC[C@]2(C(=O)n3ccnc3)CC[C@]3(C)[C@H](C(=O)C=C4[C@@]5(C)C=C(C#N)C(=O)C(C)(C)[C@@H]5CC[C@]43C)[C@@H]2C1	DT40 TDP1 CPT 0.581µM, TGFb inhibitor inconclusive, IL1B secr inh -100.2, DT40 TDP1 no CPT 0.651µM (no result: TDP1 block)
CCCCNc1cc(C)nc(NCc2ccccc2)n1	DT40 TDP1 CPT 9.2µM, TGFb inhibitor inconclusive, IL1B secr inh -98, DT40 TDP1 no CPT 5.8µM
COc1cccc(N2CCN(CC(=O)N3CCN(S(=O)(=O)c4ccc(Cl)cc4)CC3)CC2)c1	DT40 TDP1 CPT inconclusive, DT40 TDP1 no CPT 18.4µM
N#Cc1cn(-c2ccccc2)nc1C(=O)c1ccccc1	DT40 TDP1 CPT inconclusive, DT40 TDP1 no CPT 12µM
CCOC(=O)C1(C)CCCN(C(=O)c2ccc(C#N)cc2)C1 (centres undefined)	none (no result: TDP1 block)
COc1ccc2cc(C#N)c(SCC(=O)N3CC(=O)Nc4ccccc43)nc2c1	none (no result: TDP1 block)
CCn1cc(/C=C(\NC(=O)c2ccccc2OC)C(=O)N2CCOCC2)c2ccccc21	DT40 TDP1 CPT inconclusive, DT40 TDP1 no CPT inconclusive (no result: TDP1 block)
CCC1(c2ccccc2)NC(=O)N(CC(=O)NCC2COc3ccccc3O2)C1=O (centres undefined)	DT40 TDP1 CPT inconclusive, DT40 TDP1 no CPT inconclusive
CCc1ccc(C2c3c(-c4ccccc4O)n[nH]c3C(=O)N2Cc2ccncc2)cc1 (centres undefined)	DT40 TDP1 CPT 15µM, TGFb inhibitor inconclusive, DT40 TDP1 no CPT 13µM (no result: IL1B secr inh)
COc1ccccc1-c1nnc(NC(=O)CCS(=O)(=O)c2ccc(F)cc2)o1	DT40 TDP1 CPT 8.2µM, TGFb inhibitor inconclusive, DT40 TDP1 no CPT 9.2µM (no result: TDP1 block)
Nc1ccc(-c2nc3ccccc3[nH]2)cc1	none
Cn1ccnc1SCC(=O)Nc1cccc(C(F)(F)F)c1	none
COc1ccccc1NC(=O)C1=C(C)Nc2nc(SCc3ccccc3C)nn2C1CC(C)C (centres undefined)	DT40 TDP1 no CPT 20.6µM (no result: IL1B secr inh)
O=C(NC1CCCCCC1)C1c2ccccc2C(=O)N1Cc1ccccc1Cl (centres undefined)	none (no result: IL1B secr inh)
